Screens deposited in PubChem by several laboratories.
CYP2C9 inhib = blockers of cytochrome P450 2C9 activity – biochemical, luminescence, ADME assay, primary screen; P11712; CYP2C9 Supersomes, luciferin-H conversion; inhibition, % at 5 µM; hit rate 20% among 96,000; AID 777, 2007;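 active = blocking of liver enzyme CYP2C9 beyond about 50% at 5 µM, limit read from the data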
Target sequence (P11712 whole entry, looked up): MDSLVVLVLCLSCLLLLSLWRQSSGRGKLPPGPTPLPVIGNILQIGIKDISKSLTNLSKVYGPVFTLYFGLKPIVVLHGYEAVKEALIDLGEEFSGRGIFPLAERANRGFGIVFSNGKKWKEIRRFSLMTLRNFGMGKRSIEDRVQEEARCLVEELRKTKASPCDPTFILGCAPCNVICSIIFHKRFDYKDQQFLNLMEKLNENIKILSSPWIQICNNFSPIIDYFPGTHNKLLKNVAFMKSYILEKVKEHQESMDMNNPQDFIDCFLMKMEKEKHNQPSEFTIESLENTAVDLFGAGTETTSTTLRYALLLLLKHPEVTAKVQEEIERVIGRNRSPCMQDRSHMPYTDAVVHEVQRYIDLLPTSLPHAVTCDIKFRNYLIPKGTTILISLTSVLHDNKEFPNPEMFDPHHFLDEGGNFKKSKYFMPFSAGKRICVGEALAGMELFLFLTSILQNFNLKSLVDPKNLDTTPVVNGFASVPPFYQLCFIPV
CYP2C19 activ = human CYP2C19 activators, primary screen, biochemical, luminescence. Cytochrome P450 2C19 (Homo sapiens), P33261. recombinant CYP2C19, luciferin-H EGE luminescence; stronger effect = higher value; 0 = fully inhibited enzyme, 1 = untreated enzyme. activation factor at 5 µM. 96,000 tested, under 10 active;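 active = activation factor of at least 2 at 5 µM in the primary screen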;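 note: 0 = wells with 2.5 mM tranylcypromine and 1 = vehicle-only wells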
Cav32 inh = Cav3.2 calcium influx blockers – cell-based, Fluo-4 calcium fluorescence, FDSS, MLSMR library, primary screen | Voltage-dependent T-type calcium channel subunit alpha-1H (Homo sapiens), O95180 | AID 449739, 2010 | Cav3.2-expressing cells; stronger effect = lower value | B-score at 10 µM | hit rate 4% among 100,000;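 active = single-dose well whose peak fluorescence ratio is a statistical outlier from its plate by either plate-standardised score or position-corrected B-score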
CYP2C9 act = human CYP2C9 activators, primary screen, biochemical, luminescence | hit rate 1.4% among 96,000 | Cytochrome P450 2C9 (Homo sapiens), P11712 | recombinant CYP2C9, luciferin-H conversion; stronger effect = higher value; factor 1 = untreated enzyme, 0 = blocked | AID 1024, 2008 | activation factor at 5 µM;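 active = activation factor of 2 or more for CYP2C9 at a 5 µM dose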;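 note: 0 = sulfaphenazole-blocked wells and 1 = vehicle-only wells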
CYP2C19 inhib = blockers of cytochrome P450 2C19 activity – biochemical, luminescence, ADME assay, primary screen; hit rate 21% among 96,000; AID 778, 2007; CYP2C19 Supersomes, luciferin-H EGE luminescence, 30 min; inhibition, % at 5 µM;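 active = CYP2C19 inhibition above a set limit at 5 µM in the primary screen, cut at about 50% in these data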;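 note: plate controls were negative control wells for no effect and 2.5 mM tranylcypromine positive control for full effect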
The depositor's hits bear a star. The list is not random: actives were taken first. Their share in the collection is about 27%.

Results for O=C(Nc1ccccc1N1CCOCC1)c1ccccc1NS(=O)(=O)c1ccc(F)c(F)c1 ?
CYP2C9 inhib: 80.7*; CYP2C19 activ: 0.6; Cav32 inh: -3.96*; CYP2C9 act: 0.2; CYP2C19 inhib: 37.4

Results for CCCCn1c(N)c(N(CCC(C)C)C(=O)CSc2nnc3ccccn23)c(=O)[nH]c1=O ?
CYP2C9 inhib: -13.7; CYP2C19 activ: 1; Cav32 inh: 1.88; CYP2C9 act: 1.1; CYP2C19 inhib: -2.2

What do the screens show for `O=C(Nc1ccccc1N1CCOCC1)c1cccs1`?
Cav32 inh: 0.141

Results for CC1CC(C)(C)N(C(=O)CSc2ccc(-c3ccc(F)cc3)nn2)c2ccccc21 (stereo not given) ?
CYP2C9 inhib: 57.9*; CYP2C19 activ: 0.5; Cav32 inh: -2.27; CYP2C9 act: 0.4; CYP2C19 inhib: 49.4

How did CC(=O)Nc1ccc(OC(=O)c2cc([N+](=O)[O-])ccc2Cl)cc1 do in these assays?
CYP2C9 inhib: -58.5; CYP2C19 activ: 1; Cav32 inh: -2.48; CYP2C9 act: 1.6; CYP2C19 inhib: 1.6

Results for COc1cc(C)c2occ(/C(C)=N\O)c2c1 ?
CYP2C9 inhib: 12.4; CYP2C19 activ: 0.9; Cav32 inh: -0.854; CYP2C9 act: 0.9; CYP2C19 inhib: 14.9

Results for COc1ccccc1NC(=O)N1CCCC1C(=O)NC1CCCCC1 (stereo not given) ?
CYP2C9 inhib: -7.2; CYP2C19 activ: 0.8; Cav32 inh: 1.25; CYP2C9 act: 1.1; CYP2C19 inhib: 17.9

How did Cn1c(Br)nc2c1c(=O)n(CC(O)COc1ccccc1)c(=O)n2C (stereo not given) do in these assays?
CYP2C9 inhib: 10.7; CYP2C19 activ: 0.1; Cav32 inh: 1.98; CYP2C9 act: 0.9; CYP2C19 inhib: 86.2*

What do the screens show for `CCOC(=O)CSc1ncc(OC)c(Sc2ccc(OC)cc2)n1`?
CYP2C9 inhib: 83.9*; CYP2C19 activ: 0.6; Cav32 inh: -6.59*; CYP2C9 act: 0.2; CYP2C19 inhib: 40.0

How did Cc1ccc(-c2nc(Nc3ccccc3)n[nH]2)cc1 do in these assays?
CYP2C9 inhib: 27.4; CYP2C19 activ: 0.3; Cav32 inh: 0.125; CYP2C9 act: 0.7; CYP2C19 inhib: 68.8*

How did O=C(Cn1cc(C(=O)c2cccs2)c2ccccc21)NC1CCCCC1 do in these assays?
CYP2C9 inhib: 71.8*; CYP2C19 activ: 0.5; Cav32 inh: -1.09; CYP2C9 act: 0.3; CYP2C19 inhib: 54.7*

How did COc1ccc(CC(=O)NCc2ccccn2)cc1OC do in these assays?
CYP2C9 inhib: -5.5; CYP2C19 activ: 0.9; Cav32 inh: 0.627; CYP2C9 act: 1.1; CYP2C19 inhib: 9.9

How did CCOC(=O)N1CCN(c2c(NCC3CCN(Cc4cccc(C)c4)CC3)c(=O)c2=O)CC1 do in these assays?
CYP2C9 inhib: -1.8; CYP2C19 activ: 1.1; Cav32 inh: -0.177; CYP2C9 act: 1; CYP2C19 inhib: -6.1

What do the screens show for `Cc1ccc(N2C(=O)c3ccccc3C2=O)cc1C`?
Cav32 inh: -1.5

What do the screens show for `CC(=O)NN1C(=O)c2ccc(Oc3cccc([N+](=O)[O-])c3)cc2C1=O`?
CYP2C9 inhib: 11.8; CYP2C19 activ: 0.9; Cav32 inh: 0.125; CYP2C9 act: 0.9; CYP2C19 inhib: 5.6

What do the screens show for `Cc1c(NC(=O)CSc2nnc(-c3cccc(Cl)c3)o2)c(=O)n(-c2ccccc2)n1C`?
CYP2C9 inhib: 31.7; CYP2C19 activ: 1; CYP2C9 act: 0.7; CYP2C19 inhib: 0.5

Results for COc1ccc(-c2noc3c2-c2nc(-c4ccc(Br)cc4)sc2CC3)cc1 ?
Cav32 inh: 0.981

How did COc1ccc(N2CCN(C(=O)c3cc4c(-c5cccc(OC)c5)nn(C)c4s3)CC2)cc1 do in these assays?
CYP2C9 inhib: 51.3*; CYP2C19 activ: 0.8; Cav32 inh: -0.584; CYP2C9 act: 0.5; CYP2C19 inhib: 22.9

What do the screens show for `Cn1c(=O)c(=O)n(C)c2cc(S(=O)(=O)N3CCc4ccccc43)ccc21`?
CYP2C9 inhib: 54.3*; CYP2C19 activ: 0.9; Cav32 inh: -0.199; CYP2C9 act: 0.5; CYP2C19 inhib: 14.7

How did Cc1nn(-c2ccccc2)c2sc(C(=O)OC3CCOC3=O)cc12 (stereo not given) do in these assays?
CYP2C9 inhib: 68.1*; CYP2C19 activ: 0.7; CYP2C9 act: 0.3; CYP2C19 inhib: 31.0

Results for COc1ccc(C)cc1S(=O)(=O)N1CCN(S(=O)(=O)c2cc(C)ccc2OC)C(C)C1 (stereo not given) ?
CYP2C9 inhib: 98.7*; CYP2C19 activ: 0; Cav32 inh: -1.93; CYP2C9 act: 0; CYP2C19 inhib: 99.9*

Results for CCCCn1c(CCC)nc([N+](=O)[O-])c1Sc1ccc(Cl)cn1 ?
Cav32 inh: -9.04*

Results for COc1ccc(OC)c(C2SCCN2S(C)(=O)=O)c1 (stereo not given) ?
CYP2C9 inhib: 0.2; CYP2C19 activ: 0.9; Cav32 inh: -2.43; CYP2C9 act: 1; CYP2C19 inhib: 7.3

Results for C=CCNC(=O)c1c(CSc2ccccc2)noc1C(=O)NCc1ccccc1 ?
Cav32 inh: -2.08

What do the screens show for `Nc1nnc(SCC(=O)c2ccc3ccccc3c2)s1`?
CYP2C9 inhib: 37.5; CYP2C19 activ: 0.2; CYP2C9 act: 0.6; CYP2C19 inhib: 77.7*

How did CCOC(=O)CSc1ncc(-c2ccccc2)nn1 do in these assays?
CYP2C9 inhib: 45.9; CYP2C19 activ: 0.3; Cav32 inh: -1.53; CYP2C9 act: 0.5; CYP2C19 inhib: 69.5*

Results for CCOC(=O)c1c(NC(=O)CSc2nnc3c(n2)[nH]c2ccc(F)cc23)sc(C(C)=O)c1C ?
CYP2C9 inhib: 75.7*; CYP2C19 activ: 0.4; Cav32 inh: 0.524; CYP2C9 act: 0.2; CYP2C19 inhib: 64.0*

What do the screens show for `Cc1cccc(C)c1NS(=O)(=O)c1c(C)[nH]c(=O)[nH]c1=O`?
CYP2C9 inhib: 5.0; CYP2C19 activ: 1.1; Cav32 inh: 0.0613; CYP2C9 act: 0.9; CYP2C19 inhib: -14.8

How did Cn1c(=O)c2c(nc(SCCCO)n2Cc2ccccc2Cl)n(C)c1=O do in these assays?
CYP2C9 inhib: 54.3*; CYP2C19 activ: 0.7; Cav32 inh: 1.99; CYP2C9 act: 0.5; CYP2C19 inhib: 34.4

Results for COc1ccccc1NC(=O)c1cc2n(n1)C(C(F)(F)F)CC(c1ccc3c(c1)OCO3)N2 (stereo not given) ?
CYP2C9 inhib: 75.1*; CYP2C19 activ: 0.2; Cav32 inh: -1.05; CYP2C9 act: 0.2; CYP2C19 inhib: 81.3*

How did Cc1cn(C(=O)CN2C(=O)c3ccccc3C2=O)c(C)n1 do in these assays?
CYP2C9 inhib: -6.9; CYP2C19 activ: 1.1; Cav32 inh: -0.423; CYP2C9 act: 1.1; CYP2C19 inhib: -10.7
